Data on 57 molecules can be found in article PMC4336329 (PLoS ONE, 2015).

In all, about 310,000 compounds went through this assay and about 14,000 (4.5%) showed an effect of 50% or more. The effect is printed as a negative number. The sample as a whole holds a higher share of strong results than the screen did.
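Further: peak tail current of the secondary pulse compared with the same well before compound.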

human ether-à-go-go-related gene (hERG) potassium channel, sequence (Q12809 whole entry, looked up): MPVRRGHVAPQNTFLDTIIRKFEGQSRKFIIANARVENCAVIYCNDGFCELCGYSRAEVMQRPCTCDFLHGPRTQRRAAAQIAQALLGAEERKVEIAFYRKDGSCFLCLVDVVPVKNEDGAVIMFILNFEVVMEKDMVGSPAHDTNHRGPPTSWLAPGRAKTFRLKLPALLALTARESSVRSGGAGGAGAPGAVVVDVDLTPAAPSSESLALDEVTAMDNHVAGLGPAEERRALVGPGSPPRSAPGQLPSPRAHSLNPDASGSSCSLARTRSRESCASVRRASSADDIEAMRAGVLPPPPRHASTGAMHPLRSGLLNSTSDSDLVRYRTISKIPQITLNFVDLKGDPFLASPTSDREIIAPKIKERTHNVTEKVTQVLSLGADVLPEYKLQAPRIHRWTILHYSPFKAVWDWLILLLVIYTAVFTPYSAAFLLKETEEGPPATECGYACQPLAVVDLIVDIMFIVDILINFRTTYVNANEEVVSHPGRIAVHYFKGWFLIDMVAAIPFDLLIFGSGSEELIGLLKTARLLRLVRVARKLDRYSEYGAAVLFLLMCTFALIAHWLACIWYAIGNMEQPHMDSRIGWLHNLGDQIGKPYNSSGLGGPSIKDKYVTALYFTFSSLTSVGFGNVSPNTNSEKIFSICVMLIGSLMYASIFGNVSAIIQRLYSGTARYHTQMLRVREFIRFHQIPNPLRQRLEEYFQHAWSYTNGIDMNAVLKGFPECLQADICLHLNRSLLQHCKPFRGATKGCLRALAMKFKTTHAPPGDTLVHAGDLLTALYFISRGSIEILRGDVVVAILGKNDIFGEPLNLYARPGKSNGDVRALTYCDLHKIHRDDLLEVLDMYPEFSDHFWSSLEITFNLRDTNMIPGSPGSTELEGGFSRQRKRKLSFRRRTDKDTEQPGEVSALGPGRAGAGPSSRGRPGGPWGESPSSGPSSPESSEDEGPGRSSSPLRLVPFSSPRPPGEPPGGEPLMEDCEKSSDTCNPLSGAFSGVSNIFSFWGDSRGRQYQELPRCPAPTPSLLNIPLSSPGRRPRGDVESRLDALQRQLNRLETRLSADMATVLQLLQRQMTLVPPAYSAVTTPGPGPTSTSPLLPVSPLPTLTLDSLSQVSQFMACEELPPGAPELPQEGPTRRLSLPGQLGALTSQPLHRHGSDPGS

The test has as its target human ether-à-go-go-related gene (hERG) potassium channel (human, UniProt Q12809). Description: primary screen, population patch clamp on CHO cells stably expressing hERG; higher = less effect of the substance.
Regarding `O=C(CN(C(=O)CCC(=O)Nc1ccccn1)c1cccc(F)c1)NCc1ccc(F)cc1`, the “hERG current change (%, negative = inhibition) at 10uM” value is listed as -4.26%.
For the molecule `O=C(c1cc(COc2ccccc2)on1)N1CCCC(OCc2cccnc2)C1` (stereo not drawn), the “hERG current change (%, negative = inhibition) at 10uM” value is reported as -16.6%.
As for `Fc1ccccc1NC(=S)NC1CCCC1`, the “hERG current change (%, negative = inhibition) at 10uM” value is listed as 14%.
As for `COc1ccccc1N1CCN(S(=O)(=O)c2ccc3c(c2)oc(=O)n3C)CC1`, the “hERG current change (%, negative = inhibition) at 10uM” value is recorded as 26%.
Consider `CC1=C(C(N)=O)C(c2cccs2)n2nc(-c3cccc(Cl)c3)nc2N1` (stereo not drawn), for which the “hERG current change (%, negative = inhibition) at 10uM” value was -24.9%.
Turning to `CC(=O)N(Cc1nc2sc(C)c(C)c2c(=O)[nH]1)C1CCCC1`, the “hERG current change (%, negative = inhibition) at 10uM” value was 21.8%.
On to `COc1ccccc1CNCC(O)(c1ccc(F)cc1)c1ccc(F)cc1`, for which the “hERG current change (%, negative = inhibition) at 10uM” value was -68%.
Turning to `C=CCOC(=O)C1=C(C)NC(=S)NC1/C=C/c1ccccc1` (stereo not drawn), the “hERG current change (%, negative = inhibition) at 10uM” value was -4.63%.
With `COc1ccccc1N1CC(C(=O)OCc2nc(N)nc(Nc3ccccc3)n2)CC1=O` (stereo not drawn), the “hERG current change (%, negative = inhibition) at 10uM” value is recorded as -15.8%.
For the molecule `COc1ccc(C2=Nn3c(nnc3-c3ccco3)SC2)cc1OC`, the “hERG current change (%, negative = inhibition) at 10uM” value is -54.1%.
Next, `CCOC(=O)c1c(CN2CCCCC2)oc2ccc(OC)cc12.Cl`: -58.4%; `COC(=O)c1c(NC(=O)CC2SCC(C(=O)OC)NC2=O)sc2c1CCCC2` (stereo not drawn): -5%.
Turning to `O=C(Nc1cccc(Cl)c1)Nc1ccccc1NS(=O)(=O)c1cccs1`, the “hERG current change (%, negative = inhibition) at 10uM” value is 24%.
In the case of `CC(C)(C)NC(=O)/C(=C\C=C\c1ccccc1)NC(=O)c1ccc([N+](=O)[O-])cc1`, the “hERG current change (%, negative = inhibition) at 10uM” value is listed as -35.1%.
As to `CCOc1ccc(C(=O)CN2CCN(S(=O)(=O)c3ccc(Cl)cc3)CC2)cc1`, the “hERG current change (%, negative = inhibition) at 10uM” value is listed as -40.2%.
In the case of `O=C(N/N=C/c1c(O)ccc2ccccc12)Nc1ccccc1` it was 16.3%; in that of `Cc1ccc(CNC(=O)c2cc3c(=O)n4ccccc4nc3n(CC3CCCO3)c2=N)cc1` (stereo not drawn), -81.3%.
As to `CC(C)(C)NC(=O)c1ccc2c(c1)N(CC(=O)NC1CCCC1)C(=O)C(C)(C)O2`, the “hERG current change (%, negative = inhibition) at 10uM” value is 8.72%.
Next, `Cc1cccc(N2CCN(C(=O)c3ccc(CNc4c(N5CCC(C)CC5)c(=O)c4=O)cc3)CC2C)c1` (stereo not drawn): -10.4%; `CSc1cccc(NC(=O)CN(C)S(=O)(=O)c2ccc(C)cc2)c1`: -32.8%; `NC(=O)c1ccc(NC(=O)CSc2nnc(-c3ccccn3)n2N)cc1`: 17.1%.
As for `COc1cc2c(cc1OC)C(C1C(=O)CCCC1=O)N(C(=O)CCl)CC2` (stereo not drawn), the “hERG current change (%, negative = inhibition) at 10uM” value was 14.1%.
`O=C(O)C(=O)O.c1ccc(-c2ccccc2OCCOCCN2CCCCC2)cc1`: the “hERG current change (%, negative = inhibition) at 10uM” value is -44.7%.
In the case of `Cc1ccc(N(Cc2ccccc2)C(=O)c2ccc(Cl)c(S(=O)(=O)N3CCOCC3)c2)cc1`, the “hERG current change (%, negative = inhibition) at 10uM” value is on record as -70.3%.
As for `O=C1CC2(CCN(C(=O)COc3ccc(F)cc3)CC2)Oc2ccccc21`, the “hERG current change (%, negative = inhibition) at 10uM” value worked out at -42.6%.
Consider `COc1ccccc1N1CCN(C(=O)C2CCCN(c3ncnc4c3nc3n4CCCCC3)C2)CC1` (stereo not drawn), for which the “hERG current change (%, negative = inhibition) at 10uM” value is -12.5%.
Consider `O=C(NCCCn1ccnc1)/C(=C/c1ccco1)NC(=O)c1cccs1`, for which the “hERG current change (%, negative = inhibition) at 10uM” value is given as -53.2%.
With `O=C(COc1cccnc1[N+](=O)[O-])N1N=C(c2ccc(Cl)cc2)CC1c1ccco1` (stereo not drawn), the “hERG current change (%, negative = inhibition) at 10uM” value was 16.9%.
`C/C=C(/C)C(=O)O[C@@H]1c2c(ccc3ccc(=O)oc23)OC(C)(C)[C@@H]1OC(=O)/C(C)=C\C`: the “hERG current change (%, negative = inhibition) at 10uM” value was determined as -8.07%.
Turning to `COc1ccccc1CC(=O)NCCc1c[nH]c2ccccc12`, the “hERG current change (%, negative = inhibition) at 10uM” value is listed as 5.81%.
With `CC(Oc1ccc(Br)cc1)C(=O)NNC(=O)CCN1CCN(c2ccccc2)CC1` (stereo not drawn), the “hERG current change (%, negative = inhibition) at 10uM” value is -61.9%.
In the case of `CCOC(=O)C1(CCc2ccccc2)CCN(C(=O)C2=C(C)OCCO2)CC1`, the “hERG current change (%, negative = inhibition) at 10uM” value was -15.2%.
As for `CC(C)Cc1ccc(C(C)C(=O)Nc2ccc(O)cc2)cc1` (stereo not drawn), the “hERG current change (%, negative = inhibition) at 10uM” value is given as 11.3%.
In the case of `CCN1C2=NCCCN2c2ccccc21.Cl` it was 1.64%.
As to `COc1ccc(CN2CCOCCOCCOCC2)cc1`, the “hERG current change (%, negative = inhibition) at 10uM” value was -58.3%.
With `CC1CN(C(=O)CCC(=O)NCCCN2CCN(Cc3ccccc3)CC2)c2cc(Cl)ccc2O1` (stereo not drawn), the “hERG current change (%, negative = inhibition) at 10uM” value is reported as -76.1%.
Turning to `COc1ccc(-c2nc(NC(=O)C3CC(=O)N(Cc4ccco4)C3)sc2C)cc1` (stereo not drawn), the “hERG current change (%, negative = inhibition) at 10uM” value is listed as -34.3%.
Turning to `Fc1ccccc1OCCCCCCN1CCCC1`, the “hERG current change (%, negative = inhibition) at 10uM” value is -38.2%.
For the molecule `Cc1nccn1CC(O)COC1CCCCC1` (stereo not drawn), the “hERG current change (%, negative = inhibition) at 10uM” value is 13%.
As to `CCOC(=O)C(=CNc1cc(C)ccc1-n1cccc1)C(=O)OCC`, the “hERG current change (%, negative = inhibition) at 10uM” value came out at 2.05%.
For the molecule `Cc1ccc2nc(N(CCCN(C)C)C(=O)c3sc4ccccc4c3Cl)sc2c1.Cl`, the “hERG current change (%, negative = inhibition) at 10uM” value is listed as -29.9%.
Regarding `COc1cccc(-n2c(SCC(=O)NCCc3ccccc3)nnc2-c2ccoc2C)c1`, the “hERG current change (%, negative = inhibition) at 10uM” value is -76.8%.
Consider `CCC(C)NC(=O)C1CCCN(C(=O)NC2CCCCC2)C1` (stereo not drawn), for which the “hERG current change (%, negative = inhibition) at 10uM” value turned out to be 13.8%.
As to `CN(C)S(=O)(=O)N1CCC(Oc2ccc(C(=O)N3CCCCCCC3)cc2)CC1`, the “hERG current change (%, negative = inhibition) at 10uM” value is reported as 10.9%.
Consider `Cc1c(NC(=S)Nc2ccccc2C(F)(F)F)cccc1[N+](=O)[O-]`, for which the “hERG current change (%, negative = inhibition) at 10uM” value is 8.27%.
For the molecule `FC(F)(F)c1cccc(N2CCN(C3CC4CCC3C4)CC2)c1` (stereo not drawn), the “hERG current change (%, negative = inhibition) at 10uM” value is -1.68%.
As for `CCN(C(=O)COC(=O)c1ccc2[nH]c3c(c2c1)CCCC3)C1CCS(=O)(=O)C1` (stereo not drawn), the “hERG current change (%, negative = inhibition) at 10uM” value turned out to be -8.35%.
Regarding `O=C(Nc1ccc(S(=O)(=O)N2CCOCC2)cc1)c1ccc(F)cc1`, the “hERG current change (%, negative = inhibition) at 10uM” value is on record as -6.51%.
Next, `COc1cccc(CNC(=O)CCC2CCCN(Cc3ccc(OC(F)F)cc3)C2)c1` (stereo not drawn): -76.6%; `O=C(NCCCn1ccnc1)/C(=C\c1cccs1)NC(=O)c1ccccc1`: -69%; `Cc1ccccc1OCC(=O)NNC=O`: 22.9%.
With `CCOC(=O)N1CCN(CC(O)COC2CC(C)CCC2C(C)C)CC1.Cl` (stereo not drawn), the “hERG current change (%, negative = inhibition) at 10uM” value amounted to -33.1%.
For `Cc1cccc(N(C)c2ncnc3onc(-c4ccc(F)cc4)c23)c1C`, the “hERG current change (%, negative = inhibition) at 10uM” value is listed as -8.28%.
With `Cc1ccc(-n2cc(CN(C)Cc3nccn3C)c(-c3cccc(C)c3)n2)cc1`, the “hERG current change (%, negative = inhibition) at 10uM” value was -16.1%.
`Cc1ccc(/C=N/NC(=O)CN2CCN(Cc3ccccc3)CC2)s1`: the “hERG current change (%, negative = inhibition) at 10uM” value is -55.8%.
In the case of `O.O=C(OCC1OC2C(Oc3nc(=O)ccn32)C1O)c1ccccc1` (stereo not drawn) it was -0.213%.
Turning to `CC(=C1C(=O)c2ccccc2C1=O)N1CCN(Cc2ccccc2)CC1`, the “hERG current change (%, negative = inhibition) at 10uM” value amounted to -26.6%.
